Measurements: PubChem BioAssay AID743286 (National Center for Advancing Translational Sciences (NCATS), 2014)
Hit rate of the full screen: of about 1,100 compounds, about 340 (31%) were called active. Another 40% or so got no clear call; they are omitted. Calls follow the shape of the dose curve; as a rule, active = well fitted inhibition curve with a large enough effect; inconclusive = small, poorly fitted or top-dose-only effect; inactive = flat fitted curve, though single readings scatter. The list is a sample of the results.

Target: Phosphatidylinositol 5-phosphate 4-kinase type-2 alpha (Homo sapiens) (UniProt P48426)
Experiment: qHTS for Inhibitors of PI5P4K: Confirmation in Primary Assay; also: nearly all actives have a fitted effect of over 65% in size
Details: PI5P4Kalpha enzyme, ADP-Glo luminescence, 60 min; series mostly up to 76.9 µM; activity change, negative = inhibition: at the top concentration
Summary of the method: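 ADP-Glo luminescence end-point quantified ADP produced by PI5P4Kα after 60 min at room temperature with 5 microM ATP. Buffer: HEPES pH 7.4, EGTA, 0.1% CHAPS, 5% DMSO final; compounds added before ATP.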
% is scaled to controls: 0 for no effect and ±100 for the full control effect; potency is read from the fitted curve at half-maximal effect.

Chain of Phosphatidylinositol 5-phosphate 4-kinase type-2 alpha (Homo sapiens) (P48426 whole entry, looked up): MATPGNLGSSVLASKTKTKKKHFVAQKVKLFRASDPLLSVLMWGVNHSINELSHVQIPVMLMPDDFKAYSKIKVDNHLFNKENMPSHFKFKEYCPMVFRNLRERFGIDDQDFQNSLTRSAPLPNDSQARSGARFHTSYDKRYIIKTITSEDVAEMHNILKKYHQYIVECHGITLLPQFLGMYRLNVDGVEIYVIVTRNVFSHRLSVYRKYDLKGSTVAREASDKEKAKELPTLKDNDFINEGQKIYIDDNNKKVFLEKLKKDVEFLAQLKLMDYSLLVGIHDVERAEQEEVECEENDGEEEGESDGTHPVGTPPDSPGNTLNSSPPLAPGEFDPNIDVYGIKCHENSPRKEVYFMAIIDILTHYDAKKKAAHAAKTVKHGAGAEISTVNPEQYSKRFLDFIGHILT

Activity change, negative = inhibition, inactive:
Cc1ccc(C)c(C2=NNC(=NCc3ccccc3)SC2)c1 -10.7%
O=C(CC1C(=O)NCCN1CC1CCCCC1)NCc1cc(F)ccc1F (centres undefined) -5.29%
O=C(NCC1CC1)c1ccc(Nc2nc3ccc(Br)cc3[nH]2)cc1 -15.7%
Nc1cc(-c2ccncc2)c[nH]c1=O -15.9%
Cc1ccc(NC(=O)CN(C)C(=O)COc2ccc(C(=O)c3ccc(F)cc3)cc2)cc1 7.3%
O=C(NCCc1ccccc1)C(c1cccs1)N(C(=O)c1csnn1)C1CC1 (centres undefined) -0.725%
O=C(COC(=O)Cc1ccsc1)Nc1cccc(F)c1 9.86%
CCN(CC(=O)Nc1ccc(OC)cc1)C(=O)c1ccc([N+](=O)[O-])cc1 -0.54%
Cn1nnc2cc(C(=O)NC3CC3)ccc21 -7.92%
Cc1sc2ncn(CC(=O)N3CCC(C(N)=O)CC3)c(=O)c2c1S(=O)(=O)N1CC(C)CC(C)C1 (centres undefined) -2.16%
COc1ccc(NC(=O)CSc2nnc(-c3ccco3)c(-c3ccco3)n2)cc1OC -19.8%
CC(C)(C)[C@H]1C=C(C(=O)N2CCOCC2)O[C@@H](OCc2ccc(CO)cc2)C1 12.7%
Cc1ccc(S(=O)(=O)N(C(=O)c2ccco2)c2cc3sc(=O)oc3c3ccccc23)cc1 -5.53%
COc1ccc(C(=O)NC(CCSC)C(=O)N2CCCCCC2)cc1 (centres undefined) -0.697%
CCC(C)n1c(SCC(=O)Nc2ccc3[nH]c(=O)[nH]c3c2)nc2ccccc2c1=O (centres undefined) -23.7%
CC(C)N(CCC(=O)c1ccc2ccccc2c1)Cc1ccccc1 -9.41%
O=C(COc1ccccc1)Nc1cccc(-c2ccc(N3CCOCC3)nn2)c1 -18.8%
O=C(NC1CC1)c1ccc(NC(=O)C2CCC2)cc1 0.977%
CCOC(=O)C1=C(N)N(c2ccccc2)C(=O)C1 -3.07%
CC(=O)c1cccc(NC(=O)c2cc(-c3ccco3)nc3ccccc23)c1 -24.5%
CC(=O)N1CCN(S(=O)(=O)c2cccc(C(=O)Nc3ccc(F)c(F)c3)c2)CC1 1.67%
CCOC(=O)CSc1nc2ccc(NC(=O)CSc3nnnn3Cc3ccccc3)cc2s1 -28.3%
NC(=O)C1CCN(c2cc(Cl)nc(N)n2)CC1 -5.15%
COC(=O)Nc1ccc(S(=O)(=O)N2CCC(C(=O)N3CCC(C)CC3)CC2)cc1 -3.71%
COc1ccc2nc(SCC(=O)N3CCN(c4ccc(F)cc4)CC3)c(C#N)cc2c1 2.87%
CCCCOc1ccc(S(=O)(=O)NC(=O)C2(C)CCN2C(=O)CCc2ccccc2)cc1 (centres undefined) 2.58%
CC(=O)Nc1ccc2nc(SCC(=O)NCCOc3ccccc3)sc2c1 -0.149%
Cc1ccc(NCC(=O)Nc2ccc(Br)cc2)cc1C 8.83%
Cc1cc(Oc2ccc(C#N)cc2)nc(NCc2ccccc2)n1 -2.08%
O=C(OCC(=O)N1N=C(c2ccc(Cl)cc2)CC1c1ccco1)c1cccnc1 (centres undefined) -24.6%
CC(NC(=O)c1ccnn1C)C1CCCO1 (centres undefined) 7.18%
Cc1cc(C(=O)OCC(=O)Nc2cc(S(=O)(=O)N3CCOCC3)ccc2Cl)c(C)o1 -0.657%
CCCCC1Cc2[nH][nH]c(=O)c2C(c2ccc(F)cc2)O1 (centres undefined) -21.6%
COCCNC(=O)C(c1ccc(Cl)cc1)N(Cc1ccco1)C(=O)CCC(=O)Nc1ccccn1 (centres undefined) 0.846%
CCCCCCCCN1C(=O)[C@H](CC(=O)NCc2ccc(C)o2)C[C@@]2(C(=O)OC)CC(C)(C)CC=C12 -22%
COc1ccc(C(=O)NCCSc2ccccc2)cc1OC -0.179%
COCCN(CC(=O)NCC1CCCO1)C(=O)CCC(=O)Nc1ccccn1 (centres undefined) -2.19%
Cc1noc(C)c1C(=O)Nc1ccc(-n2ccc(C(F)(F)F)n2)cc1 19.3%
COc1ccccc1N1CCN(C(=O)c2ccc(C(C)(C)C)cc2)CC1 0.452%
CC(C)(C(=O)N1CCC1(C)C(=O)NS(=O)(=O)c1ccc(C#N)cc1)c1ccccc1 (centres undefined) 0.35%
COc1ccc(-c2nnn(CC(=O)N(CC(=O)NC3CCCC3)c3ccccc3)n2)cc1OC 0.286%
COc1ccc(C(=O)N2CCC(C(=O)Nc3ccc(C)cc3)CC2)cc1 -0.331%
COC(=O)CCC(=O)OC1(C)C(=O)C2=CN(CC3CC3)C(c3ccc(OC)cc3)=CC2=C(Br)C1=O (centres undefined) -26%
O=C(c1ccc(OCCN2CCCCC2)cc1)c1c(-c2ccc(O)cc2)sc2cc(O)ccc12 -20.9%
COc1ccc(C2CC(=O)N3CN(c4ccc(C)c(Cl)c4)CSC3=C2C#N)cc1OC (centres undefined) -8.92%
Cc1cccc(S(=O)(=O)NC(=O)C2(C)CCN2C(=O)Cc2cc(F)ccc2F)c1 (centres undefined) -1.58%
Cc1cnc(NC(=O)CSc2c(Cl)cccc2Cl)s1 -18.7%
O=S(=O)(c1ccccc1)N1N=C(c2cccs2)CC1c1ccc(Br)cc1 (centres undefined) 4.73%
O=C(Nc1nc(-c2ccco2)cs1)c1ccccc1 -26.7%
CSc1ncccc1C(=O)Nc1ccc(OC(F)(F)F)cc1 11.7%
CCN(CC)C(=O)c1[nH]cnc1C(=O)Nc1ccc(OC)cc1 -2.48%
O=C(COC(=O)C1CCCCC1)Nc1ccccc1OC(F)F 3.6%
O=C(N[C@@H](Cc1ccccc1)C(=O)OCc1ccccc1)c1nc[nH]c1C(=O)NC(c1ccccc1)c1ccccc1 7.69%
CCNC(=O)c1ccccc1SCC(=O)Nc1ccc(F)cc1 1.84%
COc1ccc(-c2cc(C(F)F)n3ncc(C(=O)n4ccnc4C)c3n2)cc1 -18.4%
O=C(Cc1cccs1)N(CC1CCCO1)C1(C(=O)NC2CCCCC2)CCCCC1 (centres undefined) 1.04%
O=C(NC1CC1)C1=C[C@@H](c2c[nH]c3ccccc23)C[C@@H](OCc2ccc(CO)cc2)O1 -4.48%
CCc1nnc(NC(=O)c2ccc(S(C)(=O)=O)cc2)s1 -2.39%
COc1ccc(-c2cc(C(=O)Nc3ccccc3O)c3ccccc3n2)cc1 -1.85%
O=C(CCNS(=O)(=O)c1ccc(Br)s1)NCc1ccccc1Cl 5.56%
CCC1CCCCN1C(=O)Cn1nc([N+](=O)[O-])c(Cl)c1C (centres undefined) -4.34%
Cc1cccc(C)c1NC(=O)C(c1ccccc1)n1c(=O)c(-c2ccco2)nc2ccccc21 (centres undefined) -24.1%
CC1CCN(C(=O)c2ccc(COc3ccccc3Cl)o2)CC1 -1.87%
CN(Cc1cn(-c2ccccc2)nc1-c1cc2ccccc2o1)C(=O)CCC(=O)O -2.59%
COc1ccc(-c2csc(NC(=O)c3ccccc3F)c2C(=O)O)cc1 -21.7%
CCCNC(=O)CSc1nnc(-c2ccco2)n1C -0.997%
C[C@H](NC(=O)c1nc[nH]c1C(=O)N[C@@H](C)C(=O)OC(C)(C)C)C(=O)OC(C)(C)C 2.51%
CCOC(=O)C1=C(CC)Nc2ccccc2N=C1NC(=O)c1ccc(S(=O)(=O)N(C)C)cc1 2%
O=C1NC(c2cccs2)Nc2ccccc21 (centres undefined) -12.8%

Potency, active:
N#CC1=C2SCN(c3ccccc3)CN2C(=O)CC1c1cccs1 (centres undefined) 15.8 µM
Cc1ccc(CNC(=O)c2ccc(-n3cccc3)cc2)cc1 12.6 µM
O=C(O)c1cc2c(N3CCC(Cc4ccccc4)CC3)ncnc2s1 3.98 µM
Cc1cc(O)ccc1Nc1cc(-c2cccc(N(C)C)c2)ncn1 12.6 µM
O=C(c1cccc(-n2cccc2)c1)N1CCN(S(=O)(=O)c2ccccc2)CC1 3.98 µM
O=c1c2ccccc2[nH]c2ccc(O)cc12 20 µM
COc1ccc(Cl)cc1C(Nc1cccnc1)c1ccc2cccnc2c1O (centres undefined) 12.6 µM
COc1ccc(NC(=O)CSc2sc3c(O)cc(=O)[nH]c3c2C#N)c(OC)c1 14.1 µM
O=C(NCc1ccco1)c1ccc([N+](=O)[O-])o1 31.6 µM
Cc1ccc(C(c2cc(Cl)c3cccnc3c2O)N2CCN(C)CC2)cc1 (centres undefined) 15.8 µM
CCCN(C(=O)c1cc(-c2ccco2)nc2ccccc12)c1c(N)n(Cc2ccccc2)c(=O)[nH]c1=O 15.8 µM
O=C(NCc1ccco1)c1cc2ccc(O)cc2oc1=O 14.1 µM
COc1ccc(NC(=O)c2cc(-c3ccco3)nc3ccccc23)cc1S(=O)(=O)N1CCOCC1 6.31 µM
Cc1oc(-c2ccc(Cl)cc2)cc1-c1nn2c(-c3ccoc3C)nnc2s1 14.1 µM
COCCNC(=O)Nc1ccc2nc(-c3ccco3)c(-c3ccco3)nc2c1 6.31 µM
Cc1cc(C)c2nc(-c3ccccn3)cc(C(=O)Nc3ccc(S(=O)(=O)Nc4onc(C)c4C)cc3)c2c1 8.91 µM
O=C(Nc1nccs1)c1cc(-c2ccco2)nc2ccccc12 3.98 µM
CC(=O)NC(c1cccs1)c1cc([N+](=O)[O-])c2cccnc2c1O (centres undefined) 12.6 µM
CCc1nnc(NC(=O)CSc2sc3c(O)cc(=O)[nH]c3c2C#N)s1 12.6 µM
Cc1cccc(NC(=O)CNC(=O)c2cccc(-n3cccc3)c2)c1C 6.31 µM
O=C(Nc1cc(S(=O)(=O)N2CCOCC2)ccc1O)c1ccc(NS(=O)(=O)c2ccc(Cl)s2)cc1 20 µM
COc1cccc(C2CC(=O)N3CN(c4cccc(Cl)c4C)CSC3=C2C#N)c1OC (centres undefined) 39.8 µM
COc1ccc(CCNC(=O)c2cc(-c3ccco3)nc3ccccc23)cc1 15.8 µM
COc1ccc(C2=CC3=C(Br)C(=O)C(C)(OC(=O)c4cccs4)C(=O)C3=CO2)cc1 (centres undefined) 22.4 µM
COCCOC(=O)c1[nH]c2c(c1C)C(=O)CC(c1ccco1)C2 (centres undefined) 15.8 µM
c1ccc(CNc2nc(NCC3CC3)nc3cc(-c4ccccc4)sc23)cc1 12.6 µM
CN(C)c1ccc2nc3ccc(=O)cc-3sc2c1 11.2 µM
O=C1Nc2ccc(C(=O)c3ccco3)cc2/C1=C/c1cc(Cl)c(O)c(Cl)c1 0.207 µM
OCCNc1nc(Nc2ccc(Cl)c(Cl)c2)nc2ccccc12 31.6 µM
Nc1nc(Nc2ccccc2F)sc1C(=O)c1ccccc1 14.1 µM
CCc1nnc(NC(=O)c2cc(-c3ccco3)nc3ccccc23)s1 3.55 µM
CC1=NN(c2nc(-c3ccc(Cl)cc3)cs2)C(=O)C1 15.8 µM
O=C(c1ccc(Br)cc1)c1cc2ccc(O)cc2oc1=O 11.2 µM
COc1ccc(CCn2c(O)cc3nn(-c4nc5ccccc5s4)c(=O)c-3c2C)cc1 11.2 µM
COc1ccc(C(=O)c2sc(Nc3ccccc3F)nc2N)cc1 5.62 µM
